Shn3 inh set2: reduction of Shn3 3'UTR firefly luciferase signal, primary screen, Schnurri-3 inhibitor project, cell-based, Clone20 osteoblasts, set 2; Clone20 osteoblast Shn3 3'UTR firefly luciferase, 24 h; inhibition, % at 12.5 µM; actives 0.52% (n = 360,000);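 active = mean inhibition of at least 75% with every replicate also reaching 75%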;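 also: 0% = median of neutral control wells and 100% = pilot-screen positive control compound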
Peg3 promoter: Peg3 promoter-driven luciferase inhibitors, primary screen, cell-based, HeLa, luciferase luminescence; HeLa PEG-Prom luciferase reporter, overnight; inhibition, % at 20 µM; actives 1.7% (n = 360,000); AID 588405, 2011;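 active = inhibition of at least 50% at 20 µM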
KKLEB tox: cytotoxicity in KKLEB CF airway cells, primary screen, cytotoxicity control for CF NF-kB inhibitor project, cell-based, uHTS, fluorescence assay plates; KKLEB CF airway cells viability, ATPlite luminescence, overnight; active compounds read low; cells stimulated with P. aeruginosa culture filtrate; activity change (cytotoxicity), % at 5 µM; actives 0.36% (n = 360,000); AID 602141, 2011;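 active = corrected activity change at or below -50% at 5 µM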
MITF TRPM1 inh: inhibitors of MITF-dependent TRPM1 promoter reporter, primary screen, cell-based, SK-MEL-5, single point, luciferase; inhibition, % at 12.5 µM; SK-MEL-5 TRPM1 promoter luciferase, 24 h; AID 488899, 2010; actives 0.83% (n = 330,000);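 active = mean inhibition across replicates of 60% or more, whatever share of single replicates reaches that level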
CF NFkB inh: inhibitors of PAF-induced NF-kB signaling, primary screen, cell-based, GFP fluorescence, uHTS | KKLEB NF-kB-GFP reporter, GFP fluorescence overnight | inhibition, % at 5 µM | actives 0.86% (n = 360,000) | AID 588850, 2011;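 active = at least 50% inhibition at 5 µM, scaled per plate between neutral and stimulator controls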;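 also: PAF is a Pseudomonas aeruginosa culture filtrate used as stimulus; plate controls were PAF-stimulated DMSO wells for no effect and unstimulated DMSO wells for full effect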
HIF-2a inh: HIF-2a reporter inhibitors, primary screen, luminescence, 786-0 RCC cells. 786-0 RCC cells HIF-2a reporter, luciferase luminescence, overnight. inhibition, % at 18.8 µM. actives 0.72% (n = 360,000). AID 624352, 2012;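 active = inhibition of the luminescence signal of 40% or more relative to plate controls, in a single-dose primary screen at 18.75 µM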
* marks the source's active call; other numbers are inactive results; · = no result given. Sampled rows, rich in hits. Any-hit rate of the full collection: about 2.7%.

SMILES	Shn3 inh set2	Peg3 promoter	KKLEB tox	MITF TRPM1 inh	CF NFkB inh	HIF-2a inh
CCC(=O)Nc1ccc2c(c1)OC[C@@H](C)N(Cc1cccc(F)c1)C[C@@H](C)[C@@H](OC)CN(C)C2=O	·	·	·	·	·	-2
O=C(/C=C/NNC(=O)c1ccccc1)c1ccccc1	-20	-32	1	-4	-10	-45
CC(=O)N1CCc2c(sc(NC(=O)c3ccc(S(=O)(=O)N(C)CC4CCCO4)cc3)c2C(N)=O)C1 (stereo unspecified)	15	19	-5	·	3	11
COc1ccccc1Nc1nc(NCc2ccco2)c2ccccc2n1	16	-47	-12	·	4	-80
ClC(Cl)(Cl)c1nc2ccccc2n2nncc12	8	79*	-9	39	11	32
CCN(CC)C(=O)CSc1nnc2nnc3cc(Cl)ccc3n12	11	-8	-6	72*	4	12
COc1ccccc1S(=O)(=O)N(C)C[C@@H]1OCc2cn(nn2)CCCC(=O)N([C@@H](C)CO)C[C@H]1C	10	8	2	·	-6	-2
O=C1/C(=C/c2ccncc2)SC(=S)N1C1CCS(=O)(=O)C1 (stereo unspecified)	-30	41	-10	9	65*	41*
COc1cc(/C=N/NC(=O)C(=O)/C=C2\NC3(CCCC3)Cc3ccccc32)ccc1O	16	39	-6	-6	3	28
CCOC(=O)c1c(C)[nH]c(C)c1C(=O)CSc1nc2ccccc2n1CC	-3	13	-6	1	6	7
O=C1c2ccccc2C(=O)c2c1ncn2-c1ccccc1	16	-2	5	61*	-25	-19
CC(C)N=C(NC#N)SCc1ccccc1F	-6	0	10	-1	-6	-4
c1ccc(-c2cc(NCCN3CCCCC3)c3ccccc3n2)cc1	26	101*	-5	52	-39	26
CCc1cccc(CC)c1NC(=S)Nc1cccc(Cl)c1Cl	8	19	5	9	7	13
N#CC(=C1C=C(Br)C(=NO)C=C1Cl)c1cccc2ccccc12	8	39	0	·	51*	17
c1ccc(CC2CCN(c3ncnc4sccc34)CC2)cc1	90*	-44	4	-1	-6	-65
CN(Cc1ccccc1)C1=CC(=[N+]2CCCC2)CC(C)(C)C1	88*	24	0	77*	-6	7
O=C(CCl)Nc1ccc(N=Nc2ccccc2)cc1	-9	107*	-14	4	-52	-122
COc1cccc2c1C(=O)c1c(O)c3c(c(O)c1C2=O)CC(O)(C(C)=O)CC3OC1CC(O)C(O)C(C)O1 (stereo unspecified)	80	-52	-4	77*	-310	-25
O=C([C@H]1O[C@@H](n2ccc(=O)[nH]c2=O)[C@H](O)[C@@H]1O)N1CCN(Cc2ccccn2)CC1	·	·	·	·	·	6
CCCCN(CC)S(=O)(=O)c1ccc(C(=O)N(CCCN(C)C)c2nc3cc(C)cc(C)c3s2)cc1	11	103*	-24	79*	8	21
Cn1nnnc1Sc1ncnc2scc(-c3ccccc3)c12	8	49	-24	36	38	60*
CCN(CC)CCNC(=O)CCc1c(C)nc2c(c(C)nn2-c2ccc(C)cc2)c1C	-63	73*	-11	2	17	28
COc1ccc(C[C@H]2CN3C(=NC[C@@H]3C(C)C)N2CCNC(=O)CCC2CCCCC2)cc1	66	50	-11	-21	10	-19
Cc1ccc2nc(-c3ccc(C#N)cc3)c(Cc3ccccc3C(F)(F)F)n2c1	7	-15	-27	·	-8	-102
SMILES	Shn3 inh set2	Peg3 promoter	KKLEB tox	MITF TRPM1 inh	CF NFkB inh	HIF-2a inh
CNS(=O)(=O)c1ccc2c(c1)NC(=O)C1CCCN21 (stereo unspecified)	0	81*	8	3	-30	18
N#Cc1c(-c2ccc(F)cc2)cc(-c2cccnc2)nc1N	24	53*	-36	2	4	8
Cc1ccc(C(=O)NNC(=O)CSc2nnc3c(n2)[nH]c2ccc(F)cc23)cc1	3	55*	-6	14	-16	5
O=C(/C=C/c1ccncc1)c1ccc(NC(=O)c2ccccc2F)cc1	89*	103*	-6	12	72*	31
C[C@@H]1CN([C@@H](C)CO)C(=O)c2cccc(NC(=O)Nc3ccc(F)cc3)c2O[C@@H]1CN(C)Cc1ccc(Oc2ccccc2)cc1	38	38	-14	37	11	-3
O=C(O)c1ccc(Sc2nnnn2-c2ccccc2)c([N+](=O)[O-])c1	3	-2	-8	2	4	9
Cc1occc(=O)c1OC(=O)Nc1ccc(Cl)c(Cl)c1	4	-5	-65*	-1	77*	-94
Cc1c(C(=O)OCc2ccccc2)[nH]c2c1C(=O)CC(c1ccco1)C2 (stereo unspecified)	86*	-7	-30	18	57*	-28
C=C(C)C(=O)Oc1ccc(N=Nc2ccc(C)cc2)ccc1=O	29	-86	-2	·	3	-151
C=CCOC(=O)Nc1nc(CCNC(=O)OC(C)(C)C)c(C(=O)O)s1	·	·	·	·	·	-4
O=c1[nH]c(=O)n(Cc2ccco2)c2c1C(C(F)(F)F)(C(F)(F)F)N=C(CCc1ccccc1)N2	28	55*	-39	6	7	29
CN[C@@H]1CC[C@H](c2ccc(Cl)c(Cl)c2)c2ccccc21	19	91*	·	1	13	-8
CNc1ccc(Br)cc(C(=O)/C=C/c2ccc(Cl)cc2Cl)c1=O	-6	62*	-3	31	10	-2
O=C(Nc1c2c(nn1-c1ccccc1)CS(=O)(=O)C2)c1ccc(Br)o1	-1	-12	-8	·	10	12
